The record followed here is the supplement of paper PMC9492666.

The test system of one test is HCC1937. The test can be described thus: relative cell viability, compound + erastin, vs DMSO (fraction of DMSO control); higher = less growth inhibition. Conditions: 72 h.
In the next test the test system is MDA-MB-231. The test is described as above. Conditions: 72 h.

Where a name gives a salt, the structure may show the parent alone.
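Also: viability read by CCK-8 kit in 96-well plates, part of a combination screen pairing lipid-metabolism-targeting compounds with erastin.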

Consider `COC(=O)c1cc(Cl)c(O)c(S(=O)(=O)Nc2cc(-c3ccccc3)c(F)cc2F)c1` + CCOc1ccccc1-n1c(C(C)N2CCN(C(=O)COc3ccc(Cl)cc3)CC2)nc2ccccc2c1=O [erastin], for which the relative cell viability with HCC1937 turned out to be 0.728; in the test on MDA-MB-231, 0.806.

Consider `O=C1C(SCCO)=C(SCCO)C(=O)c2ccccc21` + CCOc1ccccc1-n1c(C(C)N2CCN(C(=O)COc3ccc(Cl)cc3)CC2)nc2ccccc2c1=O [erastin], for which the relative cell viability in the test with HCC1937 came to 0.575; in the test on MDA-MB-231, 0.851.

In the case of `CC(C)(O)[C@@H]1Cc2cc3ccc(=O)oc3cc2O1` [marmesin] + CCOc1ccccc1-n1c(C(C)N2CCN(C(=O)COc3ccc(Cl)cc3)CC2)nc2ccccc2c1=O [erastin], the relative cell viability is 0.645 in the test on HCC1937 and 0.646 with MDA-MB-231.

Turning to `COc1ccc(C(=O)/C=C/c2ccccc2)cc1` [4'-Methoxychalcone] + CCOc1ccccc1-n1c(C(C)N2CCN(C(=O)COc3ccc(Cl)cc3)CC2)nc2ccccc2c1=O [erastin], the relative cell viability in the test with HCC1937 and with MDA-MB-231 was 0.54 throughout.

For `N#Cc1ccc(Oc2cccc(NC(=O)Nc3ccc(Cl)c(C(F)(F)F)c3)c2)cc1` + CCOc1ccccc1-n1c(C(C)N2CCN(C(=O)COc3ccc(Cl)cc3)CC2)nc2ccccc2c1=O [erastin], the relative cell viability in the test on HCC1937 turned out to be 0.0713; in the test with MDA-MB-231, 0.127.

Turning to `CC(O)(CC(=O)O)CC(=O)O` [Meglutol] + CCOc1ccccc1-n1c(C(C)N2CCN(C(=O)COc3ccc(Cl)cc3)CC2)nc2ccccc2c1=O [erastin], the results for the relative cell viability in the test with HCC1937 and in the test with MDA-MB-231 were 0.708 and 0.67, respectively.

With `COc1cc(F)c(C(C)C)cc1-c1ccc(C(F)(F)F)cc1CN1C(=O)O[C@H](c2cc(C(F)(F)F)cc(C(F)(F)F)c2)[C@@H]1C` [Anacetrapib] + CCOc1ccccc1-n1c(C(C)N2CCN(C(=O)COc3ccc(Cl)cc3)CC2)nc2ccccc2c1=O [erastin], the relative cell viability worked out at 0.557 in the test with HCC1937 and 0.639 in the test with MDA-MB-231.

Turning to `CC(C)=CCC[C@](C)(O)[C@H]1CC[C@]2(C)[C@@H]1[C@H](O)C[C@@H]1[C@@]3(C)CC[C@H](O)C(C)(C)[C@@H]3[C@@H](O[C@@H]3O[C@H](CO)[C@@H](O)[C@H](O)[C@H]3O)C[C@]12C` [Ginsenoside Rh1] + CCOc1ccccc1-n1c(C(C)N2CCN(C(=O)COc3ccc(Cl)cc3)CC2)nc2ccccc2c1=O [erastin], the relative cell viability was 0.679 in the test on HCC1937 and 0.663 in the test on MDA-MB-231.

Regarding `CC(C)CCC[C@@H](C)[C@H]1CC[C@H]2[C@@H]3CCC4=CC(=NO)CC[C@]4(C)[C@H]3CC[C@]12C` [Olesoxime] + CCOc1ccccc1-n1c(C(C)N2CCN(C(=O)COc3ccc(Cl)cc3)CC2)nc2ccccc2c1=O [erastin], the relative cell viability was found to be 0.673 in the test on HCC1937 and 0.663 in the test on MDA-MB-231.

Consider `CN(C(=O)n1cnc(-c2ccc[n+]([O-])c2)c1)C1CCCCC1` + CCOc1ccccc1-n1c(C(C)N2CCN(C(=O)COc3ccc(Cl)cc3)CC2)nc2ccccc2c1=O [erastin], for which the relative cell viability in the test with HCC1937 is 0.427; in the test on MDA-MB-231, 0.613.

`COc1cc([C@@H]2Oc3c(O)cc([C@H]4Oc5cc(O)cc(O)c5C(=O)[C@@H]4O)cc3[C@H]2CO)ccc1O` [Silychristin] + CCOc1ccccc1-n1c(C(C)N2CCN(C(=O)COc3ccc(Cl)cc3)CC2)nc2ccccc2c1=O [erastin]: the relative cell viability in the test with HCC1937 turned out to be 0.584; in the test on MDA-MB-231, 0.685.

For the compound `O=C(CBr)c1ccc(O)cc1` [PTP Inhibitor I] + CCOc1ccccc1-n1c(C(C)N2CCN(C(=O)COc3ccc(Cl)cc3)CC2)nc2ccccc2c1=O [erastin], the relative cell viability with HCC1937 is 0.717; with MDA-MB-231 it was 0.64.

Consider `O=C(Nc1ccc(C(O)(C(F)(F)F)C(F)(F)F)cc1)c1ccccc1Cl` + CCOc1ccccc1-n1c(C(C)N2CCN(C(=O)COc3ccc(Cl)cc3)CC2)nc2ccccc2c1=O [erastin], for which the relative cell viability is 0.769 in the test on HCC1937 and 0.844 with MDA-MB-231.

Regarding `CCN(CC)CCCC(C)Nc1c2ccc(Cl)cc2nc2ccc(OC)cc12` (centres undefined) [Quinacrine dihydrochloride] + CCOc1ccccc1-n1c(C(C)N2CCN(C(=O)COc3ccc(Cl)cc3)CC2)nc2ccccc2c1=O [erastin], the relative cell viability amounted to 0.164 in the test with HCC1937 and 0.299 with MDA-MB-231.

As for `c1ccc([C@H]2CN3CCSC3=N2)cc1` [Levamisole hydrochloride] + CCOc1ccccc1-n1c(C(C)N2CCN(C(=O)COc3ccc(Cl)cc3)CC2)nc2ccccc2c1=O [erastin], the relative cell viability was determined as 0.768 with HCC1937 and 0.779 with MDA-MB-231.

In the case of `CC1(N)CCN(c2cnc(-c3cccc(Cl)c3Cl)c(N)n2)CC1` [SHP099 hydrochloride] + CCOc1ccccc1-n1c(C(C)N2CCN(C(=O)COc3ccc(Cl)cc3)CC2)nc2ccccc2c1=O [erastin], the relative cell viability was determined as 0.729 with HCC1937 and 0.647 in the test with MDA-MB-231.

On to `O=C(Oc1ccc([N+](=O)[O-])cc1)N1CCC(C(O)(c2ccc3c(c2)OCO3)c2ccc3c(c2)OCO3)CC1` + CCOc1ccccc1-n1c(C(C)N2CCN(C(=O)COc3ccc(Cl)cc3)CC2)nc2ccccc2c1=O [erastin], for which the results for the relative cell viability in the test with HCC1937 and in the test with MDA-MB-231 were 0.556 and 0.641, respectively.

Turning to `C=C(C)[C@@H]1CC[C@]2(CO)CC[C@]3(C)[C@H](CC[C@@H]4[C@@]5(C)CC[C@H](O)C(C)(C)[C@@H]5CC[C@]43C)[C@@H]12` [Betulin] + CCOc1ccccc1-n1c(C(C)N2CCN(C(=O)COc3ccc(Cl)cc3)CC2)nc2ccccc2c1=O [erastin], the relative cell viability was 0.524 with HCC1937 and 0.32 in the test with MDA-MB-231.

As to `NC(=O)c1cnccn1` [Pyrazinamide] + CCOc1ccccc1-n1c(C(C)N2CCN(C(=O)COc3ccc(Cl)cc3)CC2)nc2ccccc2c1=O [erastin], the relative cell viability in the test on HCC1937 was found to be 0.791; in the test on MDA-MB-231, 0.948.

Turning to `Cc1cc(N2C[C@@H](C)N[C@@H](C)C2)ncc1-c1ccc(-c2nc3c(ccn3C)c(=O)[nH]2)cc1` + CCOc1ccccc1-n1c(C(C)N2CCN(C(=O)COc3ccc(Cl)cc3)CC2)nc2ccccc2c1=O [erastin], the relative cell viability came to 0.506 in the test with HCC1937 and 0.551 in the test with MDA-MB-231.

Consider `CNC(=O)c1cccc(NC(=O)N2CCC(Oc3ccccc3Cl)CC2)c1` + CCOc1ccccc1-n1c(C(C)N2CCN(C(=O)COc3ccc(Cl)cc3)CC2)nc2ccccc2c1=O [erastin], for which the relative cell viability came to 0.566 in the test with HCC1937 and 0.523 with MDA-MB-231.

Regarding `CC1(C)CC[C@]2(C(=O)O[C@@H]3O[C@H](CO)[C@@H](O)[C@H](O)[C@H]3O)CC[C@]3(C)C(=CC[C@@H]4[C@@]5(C)CC[C@H](O[C@@H]6O[C@H](C(=O)O)[C@@H](O)[C@H](O)[C@H]6O[C@@H]6O[C@H](CO)[C@@H](O)[C@H](O)[C@H]6O)C(C)(C)[C@@H]5CC[C@]43C)[C@@H]2C1` [Ginsenoside Ro] + CCOc1ccccc1-n1c(C(C)N2CCN(C(=O)COc3ccc(Cl)cc3)CC2)nc2ccccc2c1=O [erastin], the relative cell viability worked out at 0.703 with HCC1937 and 0.726 in the test on MDA-MB-231.
